From PubChem BioAssay
The source made the active and inactive calls.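 How the source made its calls, unless noted: active means NADPH fluorescence slope more negative than the mean of all samples by about 3 SD, 99.7% confidence; inactive means the rest.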

Experiments:
[1] = inhibitors of TNFa-induced NFkB p65 translocation, primary screen, imaging, HUVEC, MLSMR starter and 10KST1 sets (AID 438;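 active means inhibition above 20% together with a positive visual image hit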;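 further: compound added about 3h40 before a 20 min TNFalpha stimulation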;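 on inhibition: signal is the nuclear over cytoplasmic p65 intensity ratio per well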); settings: HUVEC TNFa-induced p65 nuclear translocation; cell count: measured here: nuclei count (cytotoxicity indicator), at 2.08 µM; inhibition: at 2 µM, stronger effect = higher value, 0% TNFa-plus-vehicle, 100% no-TNFa wells
[2] = reduction of polyQ htt aggregates in cells – imaging, exon1htt(103Q)mCFP cells, high-content imaging, primary screen (AID 483;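 active means visual image review flags a hit and inhibition of aggregation exceeds 20%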;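 further: compound exposure lasted 3 days before fixation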;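 on nuclei count: percent of the per-plate median nuclei count of sample wells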); settings: exon1htt(103Q)mCFP cell line, aggregate imaging, at 2 µM; inhibition of aggregation: stronger effect = higher value; nuclei count: measured here: cell count, toxicity
[3] = endothelial E-selectin expression blockers – imaging, HUVEC, immunofluorescence, MLSMR starter and 10KST1 sets, primary screen (AID 487;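 active means visually confirmed hit in the image check and inhibition above 20%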;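 on inhibition: signal is fraction of cell area covered by stained E-selectin grains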;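 on nuclei count: 100% = median nuclei count of all wells on the same plate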); settings: HUVEC TNFalpha-induced E-selectin immunofluorescence imaging, at 2 µM; inhibition: stronger effect = higher value; nuclei count: measured here: cell number, toxicity
[4] = target: Voltage-gated potassium channel subunit beta-2 (Rattus norvegicus) (UniProt P62483); assay: inhibitors of rat Kvbeta2 reductase activity – biochemical, NADPH fluorescence, primary screen (AID 622;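 active means fluorescence slope higher than the sample average by over 3 SD, cut at about -0.22 in these data, passing the limit was not always enough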;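 further: slope of raw intensity against log time taken from 70 to 1610 s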); settings: recombinant KvBeta, 4-cyanobenzaldehyde reduction, at 10 µM, stronger effect = higher value
Chain of Voltage-gated potassium channel subunit beta-2 (Rattus norvegicus) (P62483 whole entry, looked up): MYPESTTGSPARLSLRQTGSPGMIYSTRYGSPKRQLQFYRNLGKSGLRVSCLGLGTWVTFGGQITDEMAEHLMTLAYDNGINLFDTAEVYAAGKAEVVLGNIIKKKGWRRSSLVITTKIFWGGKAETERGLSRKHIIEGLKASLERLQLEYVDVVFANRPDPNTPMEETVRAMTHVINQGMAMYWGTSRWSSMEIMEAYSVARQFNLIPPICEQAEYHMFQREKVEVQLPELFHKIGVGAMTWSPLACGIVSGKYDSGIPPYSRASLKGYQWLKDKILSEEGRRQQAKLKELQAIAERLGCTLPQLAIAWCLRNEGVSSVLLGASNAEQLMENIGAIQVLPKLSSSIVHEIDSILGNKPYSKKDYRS

[5] = target: Voltage-gated potassium channel subunit beta-2 (Rattus norvegicus) (UniProt P62483); assay: enhancers of rat Kvbeta2 NADPH turnover – biochemical, NADPH fluorescence, primary screen (AID 623); settings: Recombinant KvBeta, NADPH fluorescence decrease slope, 10 min; at 10 µM; stronger effect = lower value;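 further: fluorescence intensity change per second fitted from 20 to 320 s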
[6] = target: Alpha-2C adrenergic receptor (Homo sapiens) (UniProt P18825); assay: compounds altering alpha2C-coupled GIRK flux – cell-based, HEK293 alpha2C/GIRK1/2, thallium flux, primary screen (AID 624;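 active means fluorescence slope after compound addition differing from the mean of all screened samples at 99.7% confidence, in either direction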;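 further: slope of fluorescence ratio to pre-addition baseline per second over 15 to 24 s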); settings: thallium flux BTC fluorescence, at 10 µM, actives lie on both sides
Chain of Alpha-2C adrenergic receptor (Homo sapiens) (P18825 whole entry, looked up): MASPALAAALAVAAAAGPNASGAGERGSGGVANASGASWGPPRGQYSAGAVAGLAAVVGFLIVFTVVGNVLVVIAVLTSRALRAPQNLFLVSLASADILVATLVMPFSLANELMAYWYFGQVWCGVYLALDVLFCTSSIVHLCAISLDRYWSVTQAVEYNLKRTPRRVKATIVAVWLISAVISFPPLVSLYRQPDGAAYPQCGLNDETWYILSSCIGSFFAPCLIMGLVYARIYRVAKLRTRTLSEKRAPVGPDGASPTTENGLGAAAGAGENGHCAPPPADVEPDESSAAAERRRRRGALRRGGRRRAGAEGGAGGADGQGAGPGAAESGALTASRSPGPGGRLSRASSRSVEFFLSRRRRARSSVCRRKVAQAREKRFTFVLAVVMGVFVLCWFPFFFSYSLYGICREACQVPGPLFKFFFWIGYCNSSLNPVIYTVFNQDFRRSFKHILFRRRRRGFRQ

[7] = blockers of RIG-like receptor reporter activation – cell-based, Sendai virus stimulus, luciferase, 10K MLSCN set, TLR/RLR signaling modifier project, primary screen (AID 602276;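 active means inhibition at or above 50% at 10 µM; inactive means inhibition below 50%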;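 further: firefly luciferase from ISG56 promoter only with Renilla not read in this screen; 0% = Sendai virus plus DMSO and 100% = medium plus DMSO without virus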); settings: HEK293 RL24 IRF3 luciferase reporter, at 10 µM, stronger effect = higher value
[8] = TLR3 IRF3 reporter activation blockers – cell-based, poly I:C stimulus, luciferase, 10K MLSCN set, primary screen (AID 602277;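 active means inhibition of the reporter signal at or above 50%; inactive means inhibition below 50%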); settings: HEK293-TLR3 RL24 IRF3 luciferase reporter, at 10 µM, stronger effect = higher value

Row | SMILES | cell count [1] | inhibition [1] | inhibition of aggregation [2] | nuclei count [2] | inhibition [3] | nuclei count [3] | fluorescence slope [4] | NADPH fluorescence slope [5] | slope [6] | inhibition [7] | inhibition [8]
1 | CCn1c(=O)c(C(=O)NCc2ccc(OC)cc2)c(O)c2ccccc21 | 685 | 12.5% (inactive) | 0.6% (inactive) | 101% | 33.9% (inactive) | 101% | -0.353 (inactive) | -2.5e-05 (inactive) | 0.00899 (inactive) | 14.7% (inactive) | 16.2% (inactive)
2 | CCN(C(=O)CCc1nc(-c2ccccc2F)no1)c1cc(OC)ccc1OC | 403 | 6.7% (inactive) | -4.7% (inactive) | 110% | -20.9% (inactive) | 115% | -0.425 (inactive) | 1.9e-05 (inactive) | 0.00445 (inactive) | -11.3% (inactive) | -31% (inactive)
3 | COc1ccc(-c2c(C(F)(F)F)oc3c(CN4CCN(C)CC4)c(O)ccc3c2=O)cc1 | 555 | 7.7% (inactive) | -14% (inactive) | 91.6% | 0.6% (inactive) | 112% | -0.421 (inactive) | 2.5e-05 (inactive) | 0.00536 (inactive) | -6.41% (inactive) | 8.59% (inactive)
4 | CC12COC3(C(=O)Nc4ccc(Cl)cn4)CC1CCC32C (stereo unspecified) | 773 | -8% (inactive) | 16.9% (inactive) | 85.1% | -32.6% (inactive) | 102% | -0.395 (inactive) | -5.6e-05 (inactive) | 0.00598 (inactive) | -1.35% (inactive) | 10.2% (inactive)
5 | COc1ccccc1NC1=NC(c2ccc(Cl)cc2)N=C(N)N1 (stereo unspecified) | 395 | 5.2% (inactive) | -17.1% (inactive) | 35.1% | -308% (inactive) | 124% | -0.299 (inactive) | -4.5e-05 (inactive) | 0.0046 (inactive) | 29.3% (inactive) | 49.9% (inactive)
6 | COc1cccc(-c2noc(-c3cccs3)n2)c1 | 390 | -0.7% (inactive) | 11.7% (inactive) | 110% | -29.5% (inactive) | 131% | -0.619 (inactive) | 2.2e-06 (inactive) | 0.00482 (inactive) | 6.14% (inactive) | -8.84% (inactive)
7 | O=C(Oc1ccc2ccc(OC(=O)N3CCOCC3)cc2c1)N1CCOCC1 | 388 | 6.8% (inactive) | -8.9% (inactive) | 107% | -7.5% (inactive) | 111% | -0.238 (inactive) | -1.6e-05 (inactive) | 0.00539 (inactive) | -2.44% (inactive) | -16.2% (inactive)
8 | O=C(Nc1ccc(Br)c2cccnc12)c1ccc(Cn2cc(Cl)cn2)o1 | 357 | 9.8% (inactive) | 10.4% (inactive) | 94.8% | -76.7% (inactive) | 99.5% | -0.519 (inactive) | -3.6e-05 (inactive) | 0.00614 (inactive) | -9.8% (inactive) | -11% (inactive)
9 | COc1cc2c(=O)nc3n(c2cc1OC)C(c1ccccc1)N=C(N)N3 (stereo unspecified) | 398 | -11.9% (inactive) | 17.7% (inactive) | 86.3% | 0.3% (inactive) | 98.2% | -0.312 (inactive) | -2.8e-05 (inactive) | 0.00451 (inactive) | 17.6% (inactive) | 23.9% (inactive)
10 | C/C=C(\C)c1nnc(NC(=O)C(C)C)s1 | 382 | -29% (inactive) | -12.2% (inactive) | 98.7% | -50.6% (inactive) | 95.4% | -0.474 (inactive) | 2.8e-06 (inactive) | 0.00558 (inactive) | -13.7% (inactive) | -7.26% (inactive)
11 | CCOC(=O)CSc1nc2cccnc2n1-c1ccc(F)cc1 | 328 | -0.2% (inactive) | -28% (inactive) | 110% | -26.8% (inactive) | 111% | -0.444 (inactive) | -1.6e-05 (inactive) | 0.0064 (inactive) | -4.88% (inactive) | 2.83% (inactive)
12 | N#Cc1c(N)c(C(=O)c2ccccc2)n2c1CCCC2 | 270 | -3.7% (inactive) | -10.6% (inactive) | 86.4% | -11.6% (inactive) | 96.6% | -0.46 (inactive) | -1.7e-05 (inactive) | 0.006 (inactive) | -3.25% (inactive) | 14.6% (inactive)
13 | CCn1c(SCc2nc3ccccc3c(=O)[nH]2)nnc1-c1cccnc1 | 628 | -11.9% (inactive) | -9.6% (inactive) | 107% | -66.6% (inactive) | 114% | -0.525 (inactive) | 7.8e-06 (inactive) | 0.00487 (inactive) | 21.2% (inactive) | 25% (inactive)
14 | COc1ccccc1NC(=O)c1ccc(COc2ccccc2OC)o1 | 596 | -15.7% (inactive) | -20% (inactive) | 132% | -77.6% (inactive) | 107% | -0.605 (inactive) | 2.4e-05 (inactive) | 0.00349 (inactive) | 12.4% (inactive) | 4.47% (inactive)
15 | COc1ccc(CN(C(=O)CSc2nnc(-c3ccccc3F)o2)c2ccc(F)cc2)cc1 | 560 | -14.3% (inactive) | 15% (inactive) | 85.2% | -118% (inactive) | 123% | -0.421 (inactive) | -3.9e-05 (inactive) | 0.0074 (inactive) | 8.03% (inactive) | 9.3% (inactive)
16 | COC(=O)c1ccccc1NC(=O)CSc1nc2c(c(=O)n(C)c(=O)n2C)n1C | 470 | 1% (inactive) | -5.1% (inactive) | 95.9% | 9.9% (inactive) | 119% | -0.382 (inactive) | 2e-05 (inactive) | 0.00766 (inactive) | -17.1% (inactive) | -34.2% (inactive)
17 | COC(=O)Nc1ccccc1C(=O)N1CCCCC1 | 403 | 9.9% (inactive) | 4% (inactive) | 120% | -25.5% (inactive) | 112% | -0.597 (inactive) | -8.5e-07 (inactive) | 0.00473 (inactive) | 6.49% (inactive) | 13.9% (inactive)
18 | COc1ccc(C)cc1NCc1cccc(OC)c1OC | 335 | -7% (inactive) | 7% (inactive) | 111% | -41.1% (inactive) | 110% | -0.496 (inactive) | -2.7e-05 (inactive) | 0.00476 (inactive) | -7.74% (inactive) | 24.1% (inactive)
19 | CCC(Sc1nc2sc(C(=O)OC)c(C)c2c(=O)n1N)C(=O)NCC1CCCO1 (stereo unspecified) | 477 | 7.5% (inactive) | -2.8% (inactive) | 117% | 12% (inactive) | 98.2% | -0.592 (inactive) | -6.1e-05 (inactive) | 0.00714 (inactive) | 7.5% (inactive) | 11.6% (inactive)
20 | CC1=CCC2C(=O)N(c3nc(C)cc(C)n3)C(=O)C2C1 (stereo unspecified) | 332 | 4.2% (inactive) | 9% (inactive) | 85.6% | -124% (inactive) | 105% | -0.53 (inactive) | -7.2e-05 (inactive) | 0.00507 (inactive) | 12.7% (inactive) | 21.2% (inactive)
21 | COc1ccc(C(NC(=O)C(C)(C)C)NC(=O)C(C)(C)C)cc1 | 364 | 3% (inactive) | 0.4% (inactive) | 106% | -52.8% (inactive) | 102% | -0.618 (inactive) | -1e-05 (inactive) | 0.00914 (inactive) | 4.79% (inactive) | 9.47% (inactive)
22 | O=C(CSc1ncnc2c1oc1ccccc12)NCc1ccco1 | 398 | 1.5% (inactive) | -6.6% (inactive) | 99.3% | -38.6% (inactive) | 105% | -0.61 (inactive) | -2.9e-05 (inactive) | 0.00442 (inactive) | 15.1% (inactive) | 25% (inactive)
23 | COc1ccc(CC(=O)NC2CCN(CC(=O)Nc3ccc4c(c3)OCCO4)CC2)cc1OC | 635 | -1.6% (inactive) | -5.8% (inactive) | 88.5% | -29.5% (inactive) | 111% | -0.428 (inactive) | -6.5e-06 (inactive) | 0.00308 (inactive) | 6.1% (inactive) | -5.8% (inactive)
24 | COc1cccc2cc(C(=O)OC3CCN(C)CC3)c(=O)oc12 | 532 | -6.1% (inactive) | 38.8% (inactive) | 77.9% | -56% (inactive) | 110% | -0.605 (inactive) | -2.6e-06 (inactive) | 0.00643 (inactive) | 6.92% (inactive) | 31.8% (inactive)
25 | COc1ccc(C(=O)Nc2ccc(S(=O)(=O)NC(C)=O)cc2)cc1 | 568 | 2.4% (inactive) | 21.1% (inactive) | 92.1% | 9.3% (inactive) | 107% | -0.494 (inactive) | -2.4e-05 (inactive) | 0.00509 (inactive) | 10.3% (inactive) | 6.87% (inactive)
26 | COc1ccc(-c2noc(CN(C(=O)C(C)(C)C)C(C)C)n2)cc1 | 420 | 5% (inactive) | 10.8% (inactive) | 93% | -73% (inactive) | 117% | -0.43 (inactive) | -5.1e-05 (inactive) | 0.00416 (inactive) | -16.3% (inactive) | -34% (inactive)
